GPR151 ag – activators of human GPR151; Q8TDV0; PathHunter beta-arrestin GPR151 cells, luminescence; activation, % at 11.2 µM; 1% of 650,000 active; in the data active means activation above about 4.9%
FBW7 act – activators of human E3 ligase FBW7 | Q969H0 | AlphaScreen FBW7–phospho-cyclin E peptide binding, activator screen | normalized activity (activation), % at 26.1 µM | 0.13% of 650,000 active | AID 1259310; in the data active means normalized activity above about 1.9%;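 further: purified mutant Fbw7 with reduced substrate affinity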
Target sequence (Q969H0 whole entry, looked up): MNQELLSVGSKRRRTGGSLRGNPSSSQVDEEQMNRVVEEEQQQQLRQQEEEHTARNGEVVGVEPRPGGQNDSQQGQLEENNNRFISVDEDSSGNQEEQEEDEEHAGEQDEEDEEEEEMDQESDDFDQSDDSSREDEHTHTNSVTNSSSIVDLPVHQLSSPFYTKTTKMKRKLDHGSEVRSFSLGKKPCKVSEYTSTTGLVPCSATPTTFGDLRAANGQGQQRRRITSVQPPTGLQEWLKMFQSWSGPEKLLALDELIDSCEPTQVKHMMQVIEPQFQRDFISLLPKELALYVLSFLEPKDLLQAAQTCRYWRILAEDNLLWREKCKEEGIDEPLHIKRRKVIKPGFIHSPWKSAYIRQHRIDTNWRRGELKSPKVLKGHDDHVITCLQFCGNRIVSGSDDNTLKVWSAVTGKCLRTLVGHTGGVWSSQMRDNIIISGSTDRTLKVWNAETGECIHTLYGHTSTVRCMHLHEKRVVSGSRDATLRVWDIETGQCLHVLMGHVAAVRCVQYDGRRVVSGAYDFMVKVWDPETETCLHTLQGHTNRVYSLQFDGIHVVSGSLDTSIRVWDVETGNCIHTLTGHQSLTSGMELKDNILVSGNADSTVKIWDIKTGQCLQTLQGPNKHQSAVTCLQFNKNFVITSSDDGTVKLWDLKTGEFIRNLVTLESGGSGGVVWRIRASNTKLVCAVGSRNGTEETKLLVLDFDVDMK
MITF inh – inhibitors of human MITF; O75030; AlphaScreen MITF homodimerization, bead proximity signal; inhibition, % at 2.6 µM; 0.91% of 650,000 active; AID 1259374; in the data active means inhibition above about 50%
TEAD-YAP inh – TEAD-YAP interaction inhibition | 1.4% of 640,000 active | AID 1259422 | inhibition, % at 9.12 µM | HEK-TIYL cells, TEAD-Gal4/YAP UAS-luciferase luminescence; in the data active means inhibition above about 32%
Numbers stand for hits; i = inactive. A selection: hits, their analogues and other compounds. The true share with any hit is near 3.5%.

SMILES	GPR151 ag	FBW7 act	MITF inh	TEAD-YAP inh
CSc1ccccc1N1C(=O)CN(Cc2c(C)nc3sccn23)CC1C (stereo not given)	i	i	i	i
CC(C)n1cnc2c(Nc3ccc(N4CCOCC4)cc3)nc(Nc3ccc(-n4ccnc4)cc3)nc21	i	i	i	49.7
O=C(NCC1CCC2(CCN(Cc3cccc4ncccc34)CC2)O1)C1CCCO1 (stereo not given)	i	i	i	i
COc1ccc(C(=O)Nc2sc3c(c2C#N)CCC3)cc1	i	i	i	37
CC(C)N(CCNc1nc(Nc2cccnc2)nc2c1ncn2-c1ccsc1)C(C)C	i	i	i	35
Cc1cc2cc(CNC(=O)C(=O)c3c[nH]c4ccccc34)ccc2[nH]1	i	i	i	i
COCCn1c(C)cc(C(=O)COC(=O)c2cccc(O)c2)c1C	i	i	i	62.4
FC(F)(F)c1ccc(Cn2cnc3c(NCc4nc5ccccc5[nH]4)nc(Nc4ccccc4)nc32)cc1	i	i	i	41
Cc1ccc(-c2cccc3cnc(Nc4ccc(C(=O)N5CCCC5)cc4)nc23)cn1	i	i	i	50.2
Cc1ccc(N2CC(C(=O)Nc3nccs3)CC2=O)cc1Cl (stereo not given)	i	i	i	61
c1ccc2c(c1)ncn2CC1CCCCC1	i	i	i	i
Cn1c(=O)n(C)c2cc([N+](=O)[O-])c(/C=C(\C#N)c3nc4ccccc4[nH]3)cc21	i	i	i	i
COc1cc(C(=O)Oc2ccccc2N)cc(OC)c1OC	i	i	i	i
COc1cccc(Cc2nc3c(OC)cc(-c4cn[nH]c4)cc3c(=O)[nH]2)c1	i	i	i	i
CCNC(=O)/C(C#N)=C/c1c(Oc2cccc(C)c2C)nc2ccccn2c1=O	i	i	i	41.7
CCCC(=O)NC(c1cccc([N+](=O)[O-])c1)c1ccc2cccnc2c1O (stereo not given)	i	i	i	66
CC(C)c1ccc(N/C=C/C(=O)c2ccco2)cc1	i	i	i	78.1
O=C(COc1ccc2c(c1)CCC2)Nc1nccs1	i	i	i	73.9
Cc1cc(Br)cc(Cl)c1OCCCNCCN(C)C	i	i	i	i
COc1ccc2c(c1)C(=NO)c1cc(OC)ccc1-2	i	i	i	i
Cc1ccc(N2C(=O)C(Cl)=C(N(C)c3ccccc3)C2=O)cc1	i	i	i	52.4
Cc1cc2c(c(=O)o1)C(CC(C)C)c1c(N)noc1-2 (stereo not given)	i	i	i	i
Cc1ccsc1/C=C(/C#N)C(=O)NCc1ccccc1	i	i	i	i
CC1CCCC(NC(=O)C2N(Cc3ccccc3)C(=O)C3C(C(=O)Nc4cccc(Cl)c4)C4C=CC32O4)C1C (stereo not given)	i	i	i	i
Cc1noc(C)c1-c1nc(NC2CC2)c2ncn(Cc3ccc(C(F)(F)F)cc3)c2n1	i	i	i	i
SMILES	GPR151 ag	FBW7 act	MITF inh	TEAD-YAP inh
CCCNC(=O)c1sc(N)c(C(=O)OC)c1C	i	i	i	i
COc1cc(C(Nc2cc(C)ccn2)c2ccc3ccc(C)nc3c2O)cc(OC)c1OC (stereo not given)	i	i	i	68
CC1(C)CC(=O)c2cc3c(N)c(C(=O)NC4CCCCC4)sc3nc2C1	i	2.4	i	i
O=C(CCC(=O)N1CCC(N2CCC(C(=O)NC3CC3)CC2)CC1)c1ccc(F)cc1	i	i	i	i
O=C(Cc1ccccc1)N1CCC[C@@H]2CN(C/C=C/c3ccccc3)CC[C@H]21	i	i	i	i
Cc1ccc2oc3nn(-c4ccccc4)c(=O)c-3cc2c1	i	i	i	53
COc1ccc(-c2noc(CN(C(=O)c3ccc(OC)c([N+](=O)[O-])c3)C(C)C)n2)cc1	i	i	i	i
COc1ccc(C2NC(=O)NC(C)=C2C(=O)OCc2ccc3c(c2)OCO3)cc1 (stereo not given)	i	i	i	67
CNc1cc(F)cc(-c2ccnc(Nc3ccc(-n4nc(C)nc4C)cc3)n2)c1	i	i	i	59
CC(C)(C)C(=O)NC(=S)N1CCOCC1	i	i	i	i
O=C(CSc1ccccc1)Nc1cc(Cl)ccc1O	i	i	i	i
Clc1c(OCCN2CCOCC2)ccc2ccccc12	i	i	i	i
CCOc1ccc(S(=O)(=O)N2c3ccccc3CC2C)cc1 (stereo not given)	i	i	i	52
Oc1ccc(CN2CCN(Cc3ccccc3)CC2)c2cccnc12	i	i	95	i
CCCC1(C(=O)OCC)NC(c2cccs2)C2C(=O)N(c3ccc(F)cc3)C(=O)C21 (stereo not given)	i	i	i	i
Clc1ccccc1CCNc1ncnc2ccccc12	i	i	i	35
Cc1nnc(N/N=C/c2cc(Br)ccc2O)[nH]c1=O	i	i	114	90

Assay outcomes: PubChem BioAssay, The Scripps Research Institute Molecular Screening Center
